{
  "source": "PubChem BioAssay (NCATS)",
  "note": "Inconclusive results are not listed. Values without a mark were called inactive. The source made the active and inactive calls. The call rests on the fitted dose curve; in most records, active means well fitted inhibition curve with a large enough effect; inconclusive means small, poorly fitted or top-dose-only effect; inactive means flat fitted curve, though single readings scatter. Potency means the concentration at half of the fitted maximal effect.",
  "data": [
    {"assay": "BET inhibitor-based combinations targeting novel dependencies in MECOM-rearranged (r) AML: AML-191 cell line (AID 2202236; further: nearly all actives have a fitted effect of over 35% in size;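 on viability (% of control): plate controls were vehicle wells for no effect and wells without cells for full effect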)", "settings": "AML-191 viability, CellTiter-Glo luminescence, 48 h; series mostly up to 46 µM; viability (% of control): at the top concentration", "summary_of_the_method": "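Here, 11-point titrations of each agent were applied to 500 seeded cells and incubated 48 hr; CellTiter-Glo signal, scaled against DMSO and empty wells, was integrated as AUC, then Z-scored within the individual line.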", "units": {"viability (% of control)": "%"}, "values": [
      {"smiles": "CC(=O)O/N=C1\\C(=O)N(Cc2cc(Cl)ccc2Cl)c2ccc(Cl)cc21", "Potency": "2.35 µM (active)"},
      {"smiles": "NC(=O)c1cc(F)cc2c1C(=O)N(C1CCN(C3CCC(F)(F)CC3)CC1)C2", "viability (% of control)": 94.5},
      {"smiles": "CN1N=C(N)c2cn([C@@H]3O[C@H](COP(=O)(O)O)[C@@H](O)[C@@H]3O)c3ncnc1c23", "Potency": "2.35 µM (active)"},
      {"smiles": "O=C(NO)c1cnc(NC2(c3ccccc3)CC2)nc1", "Potency": "7.42 µM (active)"},
      {"smiles": "C=CC(=O)N1CC[C@@H](Oc2nc(Nc3ccc(N4CCC(N5CCN(C)CC5)CC4)cc3)c(C(N)=O)nc2CC)C1", "Potency": "4.07 µM (active)"},
      {"smiles": "C=CC(=O)Nc1cccc(Oc2nc(Nc3ccc(N4CCN(C)CC4)c(F)c3)nc3[nH]ccc23)c1", "Potency": "5.9 µM (active)"},
      {"smiles": "COc1cc2c3c(n(CCCn4ccnc4)c(=O)c2cc1OC)-c1cc2c(cc1C3=O)OCO2", "Potency": "0.0332 µM (active)"},
      {"smiles": "O=C(/C=C/c1cccnc1)NCCCCC1CCN(C(=O)c2ccccc2)CC1", "Potency": "0.0059 µM (active)"},
      {"smiles": "CN[C@@H]1[C@@H](O)[C@@H](O[C@@H]2[C@@H](O)[C@H](O[C@H]3O[C@H](CN)[C@@H](O)[C@H](O)[C@H]3O)[C@@H](N)C[C@H]2NC(=O)C(O)CN)OC[C@]1(C)O", "note": "(some centres not stated)", "viability (% of control)": 89.9},
      {"smiles": "CCCCC[C@H](O)/C=C/[C@H]1[C@H](O)CC(=O)[C@@H]1CCCCCCC(=O)O", "viability (% of control)": 91.2},
      {"smiles": "COc1ccnc(CS(=O)c2nc3ccc(OC(F)F)cc3[nH]2)c1OC", "note": "(configuration not stated)", "viability (% of control)": 103},
      {"smiles": "CC(=O)N[C@H]1CSSC[C@@H](C(N)=O)NC(=O)[C@H](C(C)C)NC(=O)[C@H](C)NC(=O)[C@H](Cc2cnc[nH]2)NC1=O", "viability (% of control)": 105}
    ]}
  ]
}
